More than one record can exist for a structure, and the calls need not agree. Activity calls are given as the source filed them. Rule for the calls: active = hit-call score of the fitted dose curve at least 0.9, where 1 is the maximum; inactive = score below 0.9.
Experiments:
[1] = APR_HepG2_P-H2AX_72hr: Apredica 72-hour HepG2 Assay for H2AX Phosphorylation (AID 2282916); conditions: imaging, actives raise or lower the signal;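 note: phospho-histone H2A.x immunostain intensity per cell marking DNA damage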
Summary of the method: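 Phospho-H2A.x imaging endpoint in HepG2 after 72 hr compound exposure (0.39–200 uM, duplicate wells). Activity derived by bidirectional curve fitting with DMSO as baseline.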

[2] = APR_HepG2_MitoMembPot_72hr: Apredica 72-hour HepG2 Assay for Mitochondrial Membrane Potential (AID 2282917); conditions: imaging, actives raise or lower the signal
Summary of the method: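 HepG2 cells dosed 72 hr with compound at 0.39–200 uM in duplicate, 0.5% v/v DMSO final. Mitochondria stained with 250 nM MitoTracker Red CMXRos for 30 min before formaldehyde fixation, imaged by high-content fluorescence; bidirectional fit versus DMSO.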

[3] = APR_HepG2_MitoticArrest_72hr: Apredica 72-hour HepG2 Assay for Mitotic Arrest (AID 2282918); conditions: high-content imaging, actives raise or lower the signal
Summary of the method: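 HepG2 cells were exposed for 72 hr to compound at 0.39–200 uM (10 concentrations, duplicate) in 0.5% v/v DMSO, fixed in 3.7% formaldehyde, immunostained for phospho-histone H3 with Hoechst 33342 and imaged by high-content fluorescence; bidirectional fits versus DMSO.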

[4] = APR_HepG2_MicrotubuleCSK_72hr: Apredica 72-hour HepG2 Assay for Microtubule CSK Stabilty (AID 2282919); conditions: HepG2 microtubule cytoskeleton, high-content imaging, actives raise or lower the signal
Summary of the method: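 HepG2, 72 hr cmpd exposure, 0.39–200 uM (10 pts, duplicate), 0.5% DMSO. 3.7% formaldehyde fix, 0.5% Triton perm, anti-alpha-tubulin/Cy5 plus Hoechst. HCS fluorescence intensity; bidirectional fit vs DMSO baseline; taxol as positive control.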

[5] = APR_HepG2_P-H2AX_24hr: Apredica 24-hour HepG2 Assay for H2AX Phosphorylation (AID 2282920); conditions: high-content imaging, actives raise or lower the signal
Summary of the method: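 HepG2 human liver cells were exposed for 24 hr to compounds at 0.39–200 uM in duplicate, with 0.5% v/v DMSO final. Fixed cells were immunostained for phospho-histone H2A.x plus Hoechst 33342, imaged by HCS fluorescence, and fitted bidirectionally against DMSO.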

[6] = APR_HepG2_StressKinase_72hr: Apredica 72-hour HepG2 Assay for Stress Kinase (AID 2282921); conditions: HepG2 stress kinase (phospho-c-Jun) imaging, actives raise or lower the signal
Summary of the method: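 Stress kinase signal reflects nuclear phospho-c-Jun staining in fixed, permeabilized cells exposed 72 h to compound at 0.39–200 uM; DMSO-normalized, fitted for increases or decreases.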

[7] = APR_HepG2_StressKinase_24hr: Apredica 24-hour HepG2 Assay for Stress Kinase (AID 2282922); conditions: HepG2 stress kinase (phospho-c-Jun) imaging, actives raise or lower the signal
Summary of the method: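 Read-out: phospho-c-Jun immunofluorescence (Cy3 secondary) quantified by high-content imaging at 20x, nuclei defined by Hoechst 33342. Human HepG2 liver cells dosed 24 hr, 0.39–200 uM, DMSO 0.5% v/v; gain or loss of signal fitted relative to DMSO.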

[8] = APR_HepG2_p53Act_72hr: Apredica 72-hour HepG2 Assay for p53 Activation (AID 2282923); conditions: high-content imaging, actives raise or lower the signal;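 note: average cellular p53 protein immunofluorescence intensity in HepG2 cells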
Summary of the method: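 Fixed-cell p53 staining (sheep primary, Cy5 secondary) measured by fluorescence imaging following 72 hr treatment at 0.39–200 uM in 0.5% DMSO; DMSO served as negative control and baseline.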

[9] = APR_HepG2_MitoMass_72hr: Apredica 72-hour HepG2 Assay for Mitochondrial Mass (AID 2282924); conditions: high-content imaging, actives raise or lower the signal;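 note: MitoTracker Red CMXRos stain intensity per cell imaged as mitochondrial mass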
Summary of the method: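 Read-out: MitoTracker Red fluorescence intensity from automated imaging (20x, six fields per well) in human HepG2 liver cells. Dosing ran 72 hr, 0.39–200 uM, 0.5% DMSO; bidirectional curve fitting versus DMSO baseline.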

[10] = APR_HepG2_NuclearSize_72hr: Apredica 72-hour HepG2 Assay for Nuclear Size (AID 2282925); conditions: high-content imaging, actives raise or lower the signal
Summary of the method: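 Read-out: nuclear diameter from Hoechst 33342 images (ArrayScan, 20x, six fields/well), via cell-cycle image analysis. HepG2 were dosed 0.39–200 uM for 72 hr in 0.5% DMSO. Bidirectional fit relative to DMSO.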

[11] = ATG_CRE_CIS: Attagene CIS-FACTORIAL HepG2 Assay for human cAMP Responsive Element (CRE) binding protein 3 (AID 2282926); conditions: HepG2 CRE cis-reporter, Attagene multiplexed mRNA; actives raise or lower the signal
Summary of the method: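 Capillary electrophoresis of 6-FAM-labelled, HpaI-digested PCR products quantified reporter transcripts. These came from HepG2 transiently transfected with cis-element reporters and exposed to test chemicals for 24 hours, with DMSO defining baseline activity.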

[12] = molecular target: CCAAT/enhancer-binding protein beta (Homo sapiens) (UniProt P17676); test: ATG_C_EBP_CIS: Attagene CIS-FACTORIAL HepG2 Assay for human CCAAT/Enhancer Binding Protein (C/EBP) beta (AID 2282927); conditions: HepG2 Attagene cis-factorial transcription factor reporter; actives raise or lower the signal
Summary of the method: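 HepG2 transiently transfected with multiplexed reporter units under cis-regulatory promoters reporting endogenous C/EBPb activity. After 24 h exposure, reporter mRNA assayed by RT-PCR, fluorescent labelling, HpaI digestion and capillary electrophoresis; bidirectional fitting versus DMSO.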

[13] = ATG_CMV_CIS: Attagene CIS-FACTORIAL HepG2 Assay for human CMV (Internal Marker) (AID 2282928); conditions: HepG2 CMV promoter reporter, transcription factor profiling; actives raise or lower the signal;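 note: endpoint acts as a background internal control marker rather than a target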
Summary of the method: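 Fluorescence intensity of RT-PCR-derived reporter fragments, resolved by capillary electrophoresis, gives the signal. HepG2 liver cells bearing transfected cis-element reporters were treated 24 h; activity in either direction was fit relative to DMSO-treated controls.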

[14] = ATG_DR4_LXR_CIS: Attagene CIS-FACTORIAL HepG2 Assay for human Liver X Receptor (LXR), DR4 submotif (AID 2282929); conditions: HepG2 Attagene DR4 cis-reporter, mRNA transcription; actives raise or lower the signal
Summary of the method: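 HepG2 cells transiently transfected with cis-promoter-driven multiplexed reporter units (DR4 element) were dosed for 24 h. Reporter mRNA was quantified by RT-PCR, fluorescent primer extension, HpaI digestion and capillary electrophoresis; bidirectional fitting versus DMSO baseline.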

[15] = molecular target: Aryl hydrocarbon receptor (Homo sapiens) (UniProt P35869); test: ATG_Ahr_CIS: Attagene CIS-FACTORIAL HepG2 Assay for human Aryl Hydrocarbon Receptor (Ahr) (AID 2282930); conditions: HepG2 AhR cis-factorial reporter transcription; actives raise or lower the signal
Summary of the method: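 HepG2 cells transiently transfected with cis-element-driven multiplexed reporter units; endogenous AhR activity read as reporter mRNA 24 h after dosing, via RT-PCR, 6-FAM labelling, HpaI digestion and capillary electrophoresis. Bidirectional fit relative to DMSO.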

[16] = ATG_AP_1_CIS: Attagene CIS-FACTORIAL HepG2 Assay for human Activator Protein 1 (AP-1) (AID 2282931); conditions: HepG2 Attagene cis-factorial AP-1 reporter mRNA; actives raise or lower the signal
Summary of the method: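 HepG2 cells transiently transfected with cis-element-driven multiplex reporter units; 24 h compound exposure. Reporter mRNA quantified by RT-PCR, FAM-labelled fragments resolved by capillary electrophoresis; bidirectional fit versus DMSO baseline.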

[17] = ATG_AP_2_CIS: Attagene CIS-FACTORIAL HepG2 Assay for human Activator Protein 2 (AP-2) (AID 2282932); conditions: HepG2 AP-2 cis-reporter, Attagene transcription factor profiling; actives raise or lower the signal
Summary of the method: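 Read-out: fluorescent reporter mRNA via RT-PCR and capillary electrophoresis, 24 h post-dose in transiently transfected HepG2. Endogenous factors drive cis-promoter reporters; gain or loss of signal fitted bidirectionally against DMSO.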

[18] = ATG_BRE_CIS: Attagene CIS-FACTORIAL HepG2 Assay for human Bone Morphogenetic Protein (BMP) Response Element (BRE) (AID 2282933); conditions: HepG2 BMP response element reporter, Attagene transcription factor profiling; actives raise or lower the signal
Summary of the method: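 Multiplexed cis-reporter assay, HepG2, 24 h exposure. mRNA from reporter units quantified via RT-PCR/CE; DMSO baseline; bidirectional curve fit.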

[19] = molecular target: Retinoic acid receptor alpha (Homo sapiens) (UniProt P10276); test: ATG_DR5_RAR_CIS: Attagene CIS-FACTORIAL HepG2 Assay for human Retinoic Acid Receptor Alpha (RARE), DR5 submotif (AID 2282934); conditions: HepG2 Attagene cis-factorial RARE DR5 reporter, mRNA; actives raise or lower the signal
Summary of the method: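 HepG2 cells transiently transfected with multiplexed reporter units; DR5 cis-element drives reporter through endogenous transcription factors. After 24 h dosing, reporter mRNA quantified by RT-PCR, fluorescent labeling, HpaI digestion and capillary electrophoresis; bidirectional fitting versus DMSO.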

[20] = molecular target: Transcription factor E2F1 (Homo sapiens) (UniProt Q01094); test: ATG_E2F_CIS: Attagene CIS-FACTORIAL HepG2 Assay for human E2F Transcription Factor 1 (AID 2282935); conditions: HepG2 Attagene cis-reporter, E2F reporter RNA transcripts; actives raise or lower the signal
Summary of the method: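 Transient MRTU transfection of HepG2; 24 h compound exposure; RNA → oligo(dT) RT → PCR → FAM label → HpaI cut → CE fluorescence. Gain/loss of signal fit against DMSO.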

Measured: AC50

Chain of CCAAT/enhancer-binding protein beta (Homo sapiens) (P17676 whole entry, looked up): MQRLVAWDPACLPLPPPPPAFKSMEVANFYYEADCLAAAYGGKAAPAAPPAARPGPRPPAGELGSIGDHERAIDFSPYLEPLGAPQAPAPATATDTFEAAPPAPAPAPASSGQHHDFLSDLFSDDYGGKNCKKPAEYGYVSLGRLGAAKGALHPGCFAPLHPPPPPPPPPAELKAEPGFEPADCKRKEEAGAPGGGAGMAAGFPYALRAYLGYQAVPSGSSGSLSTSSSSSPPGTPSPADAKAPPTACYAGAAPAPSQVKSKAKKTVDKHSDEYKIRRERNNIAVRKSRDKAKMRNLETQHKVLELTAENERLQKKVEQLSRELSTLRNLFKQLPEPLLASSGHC
Chain of Retinoic acid receptor alpha (Homo sapiens) (P10276 whole entry, looked up): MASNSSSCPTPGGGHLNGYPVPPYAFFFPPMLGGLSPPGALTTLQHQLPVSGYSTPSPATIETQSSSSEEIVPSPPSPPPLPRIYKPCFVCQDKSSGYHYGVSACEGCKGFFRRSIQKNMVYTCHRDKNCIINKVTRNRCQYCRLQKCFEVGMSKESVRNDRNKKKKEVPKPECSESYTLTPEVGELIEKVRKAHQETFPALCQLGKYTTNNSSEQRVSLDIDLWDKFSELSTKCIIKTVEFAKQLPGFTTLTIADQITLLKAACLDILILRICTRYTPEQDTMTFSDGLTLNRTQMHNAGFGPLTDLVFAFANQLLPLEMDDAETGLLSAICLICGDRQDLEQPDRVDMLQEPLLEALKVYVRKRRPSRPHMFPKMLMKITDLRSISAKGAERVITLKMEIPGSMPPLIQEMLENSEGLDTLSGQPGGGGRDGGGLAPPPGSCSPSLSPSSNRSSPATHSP
Chain of Transcription factor E2F1 (Homo sapiens) (Q01094 whole entry, looked up): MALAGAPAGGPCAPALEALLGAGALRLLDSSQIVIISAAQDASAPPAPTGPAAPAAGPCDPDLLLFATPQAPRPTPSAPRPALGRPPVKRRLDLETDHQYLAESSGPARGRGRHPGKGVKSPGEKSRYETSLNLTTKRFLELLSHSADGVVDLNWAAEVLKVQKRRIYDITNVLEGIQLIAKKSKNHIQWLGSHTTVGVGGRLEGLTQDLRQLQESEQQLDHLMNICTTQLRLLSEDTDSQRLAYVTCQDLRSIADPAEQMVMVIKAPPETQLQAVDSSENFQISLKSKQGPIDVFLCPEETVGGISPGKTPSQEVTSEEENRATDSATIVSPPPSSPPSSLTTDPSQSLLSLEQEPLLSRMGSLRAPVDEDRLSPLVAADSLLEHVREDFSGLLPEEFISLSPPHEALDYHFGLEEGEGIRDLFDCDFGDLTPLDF
Chain of Aryl hydrocarbon receptor (Homo sapiens) (P35869 whole entry, looked up): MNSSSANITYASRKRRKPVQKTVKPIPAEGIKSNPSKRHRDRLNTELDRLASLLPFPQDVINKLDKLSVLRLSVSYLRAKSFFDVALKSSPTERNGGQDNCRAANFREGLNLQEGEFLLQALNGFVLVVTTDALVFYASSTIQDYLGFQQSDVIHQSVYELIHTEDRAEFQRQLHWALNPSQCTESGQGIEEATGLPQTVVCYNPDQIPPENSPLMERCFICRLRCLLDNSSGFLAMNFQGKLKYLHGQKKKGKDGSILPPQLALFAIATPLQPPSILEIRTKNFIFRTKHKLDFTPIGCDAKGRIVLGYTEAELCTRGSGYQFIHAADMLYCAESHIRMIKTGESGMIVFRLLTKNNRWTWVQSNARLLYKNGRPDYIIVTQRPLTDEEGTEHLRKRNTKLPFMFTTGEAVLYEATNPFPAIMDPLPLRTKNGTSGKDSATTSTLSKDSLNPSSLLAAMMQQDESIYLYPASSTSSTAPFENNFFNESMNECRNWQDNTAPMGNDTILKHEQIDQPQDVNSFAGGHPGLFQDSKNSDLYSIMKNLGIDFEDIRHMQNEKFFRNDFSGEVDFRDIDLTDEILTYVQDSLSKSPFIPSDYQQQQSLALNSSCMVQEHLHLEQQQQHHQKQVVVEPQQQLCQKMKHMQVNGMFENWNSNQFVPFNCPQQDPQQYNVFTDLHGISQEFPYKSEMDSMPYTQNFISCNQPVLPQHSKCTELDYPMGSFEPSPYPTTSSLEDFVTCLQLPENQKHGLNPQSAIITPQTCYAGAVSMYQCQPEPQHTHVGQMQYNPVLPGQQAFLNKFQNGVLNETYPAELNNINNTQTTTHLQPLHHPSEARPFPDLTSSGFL

NCc1cccc(C2CCN(C(=O)c3ccc(C#Cc4ccccc4F)o3)CC2)c1
inactive: [4] | [7] | [9] | [14] | [15] | [17] | [18] | [19] | [20]
active: [1] 17.7 µM | [2] 98.3 µM | [3] 17.2 µM | [5] 18.6 µM | [6] 14.3 µM | [8] 11.4 µM | [10] 107 µM | [11] 11 µM | [12] 11 µM | [13] 11 µM | [16] 11 µM

Clc1ccccc1C(c1ccccc1)(c1ccccc1)n1ccnc1
inactive: [4] | [9] | [11] | [12] | [17] | [19] | [20]
active: [1] 25.8 µM | [3] 24.8 µM | [5] 79.4 µM | [6] 29.3 µM | [7] 62 µM | [10] 55.5 µM | [13] 17.8 µM | [14] 1.48 µM | [15] 3.01 µM | [16] 10.4 µM | [18] 11.1 µM

Cc1cc(F)ccc1-c1cc(N2CC[C@@H](O)[C@H]2CO)ncc1N(C)C(=O)C(C)(C)c1cc(C(F)(F)F)cc(C(F)(F)F)c1
active: [1] 57.7 µM | [3] 74 µM | [5] 53.8 µM
not listed: [8]
inactive: all other assays above

CO[C@H]1/C=C/O[C@@]2(C)Oc3c(C)c(O)c4c(O)c(c(/C=N/N5CCN(C)CC5)c(O)c4c3C2=O)NC(=O)/C(C)=C\C=C\[C@H](C)[C@H](O)[C@@H](C)[C@@H](O)[C@@H](C)[C@H](OC(C)=O)[C@@H]1C
inactive: [1] | [4] | [5] | [6] | [7] | [9] | [10] | [11] | [12] | [13] | [15] | [16] | [17] | [18] | [19] | [20]
active: [3] 46.2 µM | [15] 37.4 µM

O=C(OCCCCCCOC(=O)c1ccccc1)c1ccccc1
not listed: [2]
inactive: all other assays above

c1ccc2ccccc2c1
active: [3] 0.0415 µM | [8] 0.0391 µM | [9] 0.0598 µM
not listed: [1]
inactive: all other assays above

— PubChem BioAssay (EPA / NIEHS)
